For 37 compounds, growth results are on record in PubChem BioAssay (NCI).

SMILES strings stand for the structures. Values joined by “and” are separate entries in the source; they are usually repeats but may differ in a detail not shown here. Equal entries are not always repeated. The panel holds about 83,000 compounds, 20% with a hit somewhere; the sample as a whole holds those more often.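 Method: cells in 96-well plates; compound added at one concentration; 48 h incubation; percent growth measured; values under 10 scored active.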 Unmarked numbers belong to inactive results. Active and inactive are the calls of the source.

This assay relates to MDA-MB-468 breast. The assay is described as follows: NCI-60 one-dose screen, 48 h (100 = growth as untreated, 0 = no growth, -100 = all killed). The note with it: 10 µM unless noted.
Consider `O=C1/C(=C/N2N=C(c3ccc(Cl)cc3)CC2c2ccccc2O)SC(=S)N1c1cccc(C(F)(F)F)c1` (configuration not stated), for which the growth was 62.2%.
In the case of `c1ccc(C2CCCCC2)c(OCCCCCN2CCNCC2)c1` it was -36.2% (active); in that of `Clc1cc(Cl)cc(Nc2ccc3c(OCCCN4CCOCC4)cccc3n2)c1`, 20.6%; in that of `COC(=O)[C@H](Cc1cn(C)cn1)NC(=O)[C@@H](NC(=O)Nc1cc(C(F)(F)F)cc(C(F)(F)F)c1)C(C)(C)C`, -63.1% [100 µM] (active).
In the case of `Cn1c2ccccc2c2c(OC(=O)c3ccccc3)c3c(nc21)-c1ccccc1C3` it was 100%; in that of `O=C1CSC(=O)N1Cc1cc2ccccc2nc1Cl`, 97.8%.
In the case of `O=C(O)C1CSCN1` (configuration not stated) it was 114% and 95.5%.
For the compound `COc1cccc(CNc2c3ccccc3nc3ccccc23)c1OC`, the growth was 1.08% (active).
Consider `CCn1cnc(C[C@H](NC(=O)[C@@H](NC(=O)Nc2cc(C(F)(F)F)cc(C(F)(F)F)c2)C(C)(C)C)C(=O)OC)c1`, for which the growth is -75.6% [100 µM] (active).
As to `COc1ccc2ccccc2c1/C=N/N1CCCCC1`, the growth is 113%.
In the case of `CCCC/C(CC)=N\NS(=O)(=O)c1ccc([N+](=O)[O-])cc1` it was 109%.
Then `O=C1/C(=C/c2cccc(O)c2)COc2ccc(O)cc21`, with 52.8%; and `CCC1CCc2nc3sc(C(=O)Nc4cccc(F)c4)c(N)c3cc2C1` (configuration not stated), with 23.4%.
Then `O=Nc1ccc(O)cc1`, with 78.3% and 93.9%.
Turning to `COC(=O)c1ccc2oc(NC(=O)c3ccc(Nc4ccc([N+](=O)[O-])cc4C)c([N+](=O)[O-])c3)nc2c1`, the growth is 102%.
In the case of `CCN1C(=O)N(CC)C2C1NC(=S)N2/N=C/c1ccc(C(F)(F)F)cc1` (configuration not stated) it was 49.4%; in that of `CCOC(=O)CNS(=O)(=O)CC(=O)c1ccccc1`, 54.1%; in that of `CN(C[C@@H]1COCCO1)S(=O)(=O)Nc1ccc2ccc3ncc(-c4cnn(C)c4)cc3c(=O)c2c1`, 49.9%.
Take `CN(C)CCCNC(=O)c1cncnc1Nc1ccc2c(ccn2Cc2cccc(F)c2)c1`: the growth is 52.6%.
In the case of `CCC(=O)Oc1ccc(/C(=C(\C)c2ccccc2)c2ccc(OCCN(CC)CC)cc2)cc1` it was 82.4%.
In the case of `COc1cccc(Cn2c(-c3nonc3NC(C)=O)nc3ccccc32)c1` it was -7.42% (active); in that of `O=C1Nc2ccccc2/C1=N/N=C/c1ccc(OC2OC(CO)C(O)C(O)C2O)cc1` (configuration not stated), 112%.
In the case of `C=C(C)[C@@H]1CC[C@]2(C(N)=O)CC[C@]3(C)[C@H](CC[C@@H]4[C@@]5(C)C/C(=C/c6cccnc6)C(=O)C(C)(C)[C@@H]5CC[C@]43C)[C@@H]12` it was 14.5% [100 µM]; in that of `CC(O)CCC(C)[N+](=O)[O-]` (configuration not stated), 107%.
For `N#Cc1cnc2ccc(-c3cnc(N)nc3)cc2c1N1CCc2cc(F)c(Cl)cc21`, the growth was -38.1% (active).
As for `CCn1c(=S)[nH]c2c(=O)n(C)c(=O)n(C)c21`, the growth was 100%.
In the case of `Brc1ccc(SSc2ccc(Br)cc2)cc1` it was 87%; in that of `Oc1ccccc1-c1nnco1`, 88.7%; in that of `Cc1cc(O)c(=O)cc2c1C[C@H]1CC(C)(C)/C=C/C[C@]3(C)Oc4cc(=O)c(O)cc(C)c4C[C@H]3C[C@H](O)[C@@]1(C)O2`, -16.7% (active) and -22.9% (active).
In the case of `O=S(=O)(NCCNc1nccc(-c2c(-c3cccc(F)c3)nc3sccn23)n1)c1ccc(Cl)cc1` it was 64.5%.
In the case of `CCN1CCN(C(=O)[C@@]2(C)CC[C@]3(C)CC[C@]4(C)C(=CC(=O)[C@@H]5[C@@]6(C)CC[C@H](OCCC#N)C(C)(C)[C@@H]6CC[C@]54C)[C@@H]3C2)CC1` it was 90.9%; in that of `CCOC(=O)[C@@H]1CCCN(S(=O)(=O)c2ccc(S(=O)(=O)N(CC)CC)c(F)c2)C1`, 36%.
`O=C1c2cc3c(cc2-c2c1c1ccc(Cl)cc1c(=O)n2CCCn1ccnc1)OCO3`: the growth was -47.9% (active).
Then `C=C1CC[C@@H]2[C@@](C)(CCC[C@]2(C)C(=O)O)[C@@H]1CC[C@H](CO)CCO`, with 108%.
For `O=C(CSc1nc2ccc([N+](=O)[O-])cc2[nH]1)Nc1ccc([N+](=O)[O-])cc1`, the growth is -12.4% (active).
As for `O=C(Nc1cccc(Cl)c1)Nc1nc2ccc([N+](=O)[O-])cc2o1`, the growth is -4.51% (active).
In the case of `CC(=O)OC[C@]12CC[C@@H](C(=O)CBr)[C@@H]1[C@H]1CC[C@@H]3[C@@]4(C)CCCNC(C)(C)[C@@H]4CC[C@@]3(C)[C@]1(C)CC2` it was -67.7% [100 µM] (active).
